Experimental data from PubChem BioAssay (NCI).
Compounds without any hit were thinned out: in the full panel of roughly 79,000, 15% have a hit. Active and inactive are the calls of the source. Cut-off read from the data, not from the text of the source: active = growth inhibition above about 70%; inactive = the rest.

Test: NCI Yeast Anticancer Drug Screen. Data for the mec2-1 strain (AID 157)
Settings: S. cerevisiae mec2-1 strain, at 50.0 µM (retest, dose inferred, filed as 5.0), active compounds read high
How it was run: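 Cells of the genetically defined mec2-1 yeast strain are incubated with test compound. Inhibition of growth is calculated against vehicle-treated controls.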

Question: For `C=CCOc1cc2c(ccc1=O)-c1c(cc(OC)c(OC)c1OC)CCC2NC(C)=O` (stereo unspecified), which growth inhibition is on record?
Answer: 80% (active)

Question: For `c1ccc2c(c1)[As]=c1ccccc1=[As]2` (stereo unspecified), which growth inhibition is on record?
Answer: 99% (active)

Question: With `CCC(C)(c1ccc(O)cc1)c1ccc(O)cc1` as the molecule, how does the growth inhibition read?
Answer: 99% (active)

Question: For `COc1cc(C2c3cc4c(cc3[C@@H](Nc3ccc(F)cc3)C3COC(=O)[C@H]23)OCO4)cc(OC)c1O` (stereo partly specified), which growth inhibition is on record?
Answer: 98% (active)

Question: With `CC(C)(C)OC(=O)NC(CSC(c1ccccc1)(c1ccccc1)c1cccs1)C(=O)O` (stereo unspecified) as the molecule, how does the growth inhibition read?
Answer: 99% (active)

Question: Which growth inhibition does the source give for `CCOP(=S)(OCC)OC(c1ccc(Cl)cc1)c1ccc(Cl)cc1` here?
Answer: -7% (inactive)

Question: For `COc1ccc(OC)c(C=O)c1`, which growth inhibition is on record?
Answer: 7% (inactive)

Question: For `CC(=O)Oc1cccc2c1CC(C[Se]c1ccccc1)C(=O)O2` (stereo unspecified), which growth inhibition is on record?
Answer: 35% (inactive)

Question: For `CCOC(=S)S`, which growth inhibition is on record?
Answer: 100% (active)

Question: With `CC(NCCN(C)C)C1CC2CCCCN2C1` (stereo unspecified) as the molecule, how does the growth inhibition read?
Answer: -14% (inactive)

Question: For `Nc1ncc(CCCCc2ccc(NC(=O)Nc3ccc(S(=O)(=O)F)cc3)cc2)c(N)n1`, which growth inhibition is on record?
Answer: 60% (inactive)

Question: For `CC#N.FC(F)(F)C#CC(F)(F)F.FC(F)(F)C#CC(F)(F)F.FC(F)(F)C#CC(F)(F)F.[W]`, which growth inhibition is on record?
Answer: 99% (active)

Question: With `[Cl][Hg][CH2]CC1CC=CCC1` (stereo unspecified) as the molecule, how does the growth inhibition read?
Answer: 100% (active)

Question: For `CC(=O)O[C@H]1CC[C@H]2[C@@H]3CCC4=CC(=O)CC[C@@H]4[C@H]3CC[C@]12C`, which growth inhibition is on record?
Answer: 92% (active)

Question: With `c1ccc(P(CCP(c2ccccc2)c2ccccc2)CCP(c2ccccc2)c2ccccc2)cc1` as the molecule, how does the growth inhibition read?
Answer: 94% (active)

Question: With `Cc1cc(NCc2ccccc2)c2ccccc2[n+]1CCCCCCCCCC[n+]1c(C)cc(NCc2ccccc2)c2ccccc21` as the molecule, how does the growth inhibition read?
Answer: 99% (active)
